Bioassay records as filed in PubChem.
A selection: hits, their analogues and other compounds. The true share with any hit is near 5.9%.
ATXN viability = Viability Counterscreen for Primary qHTS for Inhibitors of ATXN expression. Potency, µM (titrated, usually from 56.7 µM), usual class: cytotoxic. hit rate 0.49% among 400,000. S2 cells (HEK-293 line with an ATXN2-luciferase reporter) viability, CellTiter-Fluor protease fluorescence, 24 h; note: nearly all actives have a fitted effect of over 40% in size
TGFb SMAD3 inh = qHTS for Inhibitors of TGF-b | AID 588855, 2011 | HepG2 CAGA-GFP TGF-b/SMAD3 reporter, GFP fluorescence, 18 h; TGF-beta stimulated, 500 pg/mL final | Potency, µM (doses to about 46.1 µM), inactives show at the highest dose activity, negative = inhibition, hits mostly inhibitors | hit rate 1.2% among 410,000; note: % is set by controls: 0 for no effect and ±100 for the full control effect; nearly all actives have a fitted effect of over 65% in size
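Using HEPG2 CAGA-GFP reporter cells at 1000 cells/well, we pinned test compounds, stimulated with recombinant TGF-beta (500 pg/mL final) and measured total well GFP after 18 h.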
KB-3-1 tox = qHTS assay for MDR1-selective chemotherapeutics: Primary screen using the parental adenocarcinoma cell KB-3-1; KB-3-1 viability, CellTiter-Glo ATP luminescence, 72 h; Potency, µM (titrated, usually from 46.1 µM), usual class: cytotoxic; hit rate 1.4% among 400,000; AID 1347075, 2019; note: % is set by controls: 0 for no effect and ±100 for the full control effect; nearly all actives have a fitted effect of over 60% in size
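Multi-concentration cytotoxicity screen in KB-3-1 cells grown in DMEM lacking phenol red with 10% FBS. After 72 h at 37 °C with compound, ATP-dependent luminescence was recorded.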
ATXN2 expr inh = Primary qHTS for Inhibitors of ATXN expression | HEK-293 ATXN2-luciferase reporter, luminescence, 24 h | Potency, µM (doses to about 57 µM), for the others: at the top dose activity change, negative = inhibition, hits mostly inhibitors | hit rate 0.72% among 360,000; note: % is set by controls: 0 for no effect and ±100 for the full control effect; nearly all actives have a fitted effect of over 55% in size
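ATXN2-luciferase reporter cells (luciferase flanked by upstream and downstream ATXN2 gene portions) were treated 24 h at 37 °C with compounds at up to 57 uM. SteadyGlo luminescence gave expression; GF-AFC fluorescence gave viability.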
HepG2 tox = qHTS for Inhibitors of TGF-b: Cytotox Counterscreen | AID 588856, 2011 | Potency, µM (titrated, usually from 46.1 µM), for inactives: at the top dose activity change, negative = cytotoxicity, usual class: cytotoxic | hit rate 0.76% among 410,000 | HepG2 CAGA-GFP viability, ATP luminescence, 18 h
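CellTiter-Glo luminescence gave cytotoxicity after 18 hours at 37 degrees C. The cells were HepG2 CAGA-GFP in 1% FBS DMEM, stimulated with 500 pg/mL TGF-beta after compound addition. %Activity was normalised to no-cell wells (complete cell-killing) and DMSO (no toxicity), and curves were fitted and classified.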
KB-V1 MDR tox = qHTS assay for MDR1-selective chemotherapeutics: Primary screen using the drug-selected MDR subline cells KB-V1. KB-V1 MDR cells viability, CellTiter-Glo, 72 h. Potency, µM (top dose mostly 46.1 µM), actives largely listed as cytotoxic. hit rate 3.4% among 400,000. AID 1347076, 2019; note: % is set by controls: 0 for no effect and ±100 for the full control effect; nearly all actives have a fitted effect of over 60% in size
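Cytotoxicity toward P-gp-expressing KB-V1 cells was determined as loss of CellTiter-Glo luminescence after 72 h at 37 degrees C. Compounds were tested in quantitative HTS format across a concentration range, with curves fitted to normalized data.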
* = called active by the depositor; i = inactive; ? = inconclusive; / = no result given; ! = not active in a repeat; [ ] = another dose, or the depositor's remark. Calls come from the whole dose curve; as a rule, active = well fitted curve in the direction sought with a large enough effect; inconclusive = small, poorly fitted or top-dose-only effect, or another doubt; inactive = no such curve, though single readings can be large; an effect the other way counts as inactive or inconclusive. Potency is the fitted concentration of half-maximal effect.

SMILES	ATXN viability	TGFb SMAD3 inh	KB-3-1 tox	ATXN2 expr inh	HepG2 tox	KB-V1 MDR tox
COc1ccc(-c2nc(-c3ccccc3OC)no2)cc1OC	i	3.4%	?	43.6%	-16.8%	6.51µM*
O=S(=O)(c1ccc(Cl)cc1Br)N1CCCCC1	i	?	?	-12.9%	-0.9%	18.4µM*
Cc1nc2cc(C(=O)NCCC3=CCCCC3)ccc2n1-c1ccc(Br)cc1	?	?	i	?	-28.5%	i
CC(=O)NC1CCCC1C#N (stereo not given)	/	-4.7%	?	/	0.9%	i
COc1ccc(N=C2S/C(=C\c3cc(C)n(C)c3C)C(=O)N2CC(C)C)cc1	i	-28.4%	i	-22.1%	-3.9%	2.59µM*
O=C(O)CCC(=O)N1CCN(Cc2ccc3c(c2)OCO3)CC1	i	14.7%	i	3.9%	-4.5%	i
O=C(O)CNC(=O)/C(=C\c1ccc2c(c1)OCO2)NC(=O)c1ccc(Br)cc1	i	0.4%	i	5.3%	4.4%	i
O=C(CSc1nnc(CNC(=O)C23CC4CC(CC(C4)C2)C3)n1-c1ccccc1)Nc1ccc(F)cc1	i	?	i	0.6%	-13.9%	i
Cc1cc(C(=O)CSc2nnc(-c3cccs3)n2Cc2ccccc2)c(C)n1C	i	?	i	-1.3%	-41.3%	i
CCOc1ccc(NS(=O)(=O)c2ccc(-c3cnc(C4CC4)o3)cc2)cc1	i	?	?	/	-12.4%	16.4µM*
CC(C)Cn1c(-c2ccccc2Cl)nc2ccccc21	i	-24.9%	i	-7.1%	-22.1%	i
O=C(CSc1nnc(CCc2nc3ccccc3[nH]2)n1-c1ccccc1)NCc1ccccc1	i	14.4%	i	6.5%	2.5%	i
CC(=O)Nc1ccc(SC[C@H](C)CN2CC[C@H](C(C)(C)C)CCC2=O)cc1	28.2µM*	?	i	?	-26.0%	?
COc1ccc(NS(=O)(=O)c2ccc3[nH]c4c(c3c2)CCCC4)cc1OC	/	?	/	/	-26.3%	/
CCCCCCCCCCCCCC(=O)N[C@H](CO)[C@H](O)c1ccc([N+](=O)[O-])cc1	/	/	/	10.1%	/	/
CC(C)c1ccc(S(=O)(=O)c2nnn3c2nc(NC2CCCC2)c2sccc23)cc1	/	20.9%	i	/	-18.7%	i
CC(=O)Nc1nnc(CSCc2ccccc2F)s1	i	1.3%	i	37.3%	7.94µM*	i
CCc1n[nH]c(=S)n1/N=C/c1ccccn1	i	-0.6%	i	-10.6%	3.9%	i
COC(=O)CSC1=C(C#N)C(c2cccc(F)c2)CC(=O)N1 (stereo not given)	i	?	16.4µM*	-20.3%	-4.7%	?
CCc1cc(-c2n[nH]c(=S)n2CC)cs1	?	-7.9%	?	-16.4%	-2.2%	?
O=c1oc(-c2ccccc2)nc2sc3c(c12)CCC3	?	-4.9%	i	/	-4.7%	i
COc1ccc(-c2cc(C(F)(F)F)nc(NC3CCCC3)n2)cc1OC	i	-2.1%	i	0.9%	22.4µM*	?
CC(=O)N(CCC1(C(C)C)CCOC(C)(C)C1)Cc1ccco1 (stereo not given)	?	-9.3%	i	-4.0%	2.1%	11.6µM*
Clc1ccc(OCc2nc(-c3ccccn3)n[nH]2)cc1	?	-22.7%	?	?	-10.7%	4.61µM*
COCCCNC(=O)Cc1c(C)c2c(cc(C)c3c(C(C)(C)C)coc32)oc1=O	i	?	5.17µM*	-23.9%	-45.6%	5.17µM*
SMILES	ATXN viability	TGFb SMAD3 inh	KB-3-1 tox	ATXN2 expr inh	HepG2 tox	KB-V1 MDR tox
CCS(=O)(=O)c1ncc(Cl)c(C(=O)NCc2ccc(OC)cc2)n1	/	3.16µM*	/	/	5.62µM*	/
COc1ccccc1CCn1cnc(C)c1CC(C)C	?	/	?	0.0%	/	i
CCOC(=O)c1sc2cccc(F)c2c1S(=O)(=O)N1CCN(c2cccc(Cl)c2)CC1	i	-15.4%	i	-12.8%	-10.8%	i
C=C(C)Cn1c(=O)c2c(nc3n2CCN3c2cccc(Cl)c2C)n(C)c1=O	i	-3.7%	i	-12.0%	-32.5%	?
Cc1c2cnn(-c3ccccc3)c(=O)c2c(C)n1CC(=O)NCc1ccc(Cl)cc1	i	0.5%	i	-1.4%	-11.0%	i
N#Cc1ccc(Oc2ccc3c(c2)COB3O)cc1	/	/	/	-23.2%	/	/
NS(=O)(=O)c1ccc(CCNc2nc3c(-c4cccc(F)c4)nnn3c3ccc(Cl)cc23)cc1	i	?	?	0.1%	8.91µM*	i
O=C(Nc1ccc(Cl)cc1)Nc1nnc(-c2ccncc2)s1	?	?	?	?	4.2%	2.59µM*!
N#CCCSc1ncnc2c1oc1ccccc12	i	3.7%	?	-2.8%	-19.4%	11.6µM*
Cc1nn(-c2ccccc2)c(Cl)c1/C=N/NC(=O)OC(C)(C)C	i	-13.4%	i	43.8%	-2.8%	13µM*
Cc1csc(NC(=O)C2CCN(S(=O)(=O)c3cccs3)CC2)n1	?	?	i	-6.1%[11.3 µM]	-19.5%	i
COc1ccc(N2CCN(C(=O)c3c(C)nn(-c4ccc(F)cc4)c3-n3cccc3)CC2)cc1	i	-10.1%	?	2.3%	-11.7%	?
O=[N+]([O-])c1ccc(Cl)c(C2Nc3cccc4cccc(c34)N2)c1	?	?	10.3µM*	?	-35.3%	?
O=C1CC(/C=C/c2ccc(Cl)cc2)=Nc2ccccc2N1	?	11.2µM*	?	-19.7%	-41.5%	?
O=C(N/N=C\c1c(O)ccc2ccccc12)c1cncc(Br)c1	/	53.1%	2.91µM*	?	-13.6%	?
Cc1cc(C)n2c(Nc3c(C)cccc3C)c(CC(C)C)nc2n1	?	/	i	-12.2%	/	i
COc1ccc(C(C)(O)c2nc(-c3ccccc3C)cs2)cc1 (stereo not given)	i	?	4.61µM*	-23.0%	-16.7%	5.17µM*
